The AC50 is the midpoint of the concentration-response curve, whichever way the signal moves.

Calls of active or inactive are those of the source. Rule for the calls: active = hit-call score of the fitted dose curve at least 0.9, where 1 is the maximum; inactive = score below 0.9.

This assay can be described thus: CCTE_Shafer_MEA_acute_cross_correlation_area: CCTE's Neural Acute Assay for Area of Cross Correlation, Shafer Lab (AID 2284024).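 Note: curves fitted for loss of cross-correlation area so actives lower synchrony.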 The method, then: CCTE_Shafer_MEA_acute assay is conducted using Axion Biosystems 48 well microelectrode array (MEA) plates and Maestro recording system. Each well of the MEA plate contains a grid of 16 microelectrodes embedded in the culture surface. Electrically active cells, such as neurons, can be cultured over the electrodes, and electrical activity in these cells can be recorded extracellularly. The spontaneous firing of neurons is captured from each electrode on a microsecond timescale providing both temporally and spatially precise data. […] The CCTE_Shafer_MEA_acute assay uses primary cultures of rat cortical neurons. As these cultures mature over time, neural networks develop functional activity and form cohesive networks in which electrical activity can be highly coordinated. Baseline 40-minute recordings are made on days post-plating 13 or 15, followed by a secondary 40-minute recording after chemical exposure.CCTE_Shafer_MEA_acute_cross_correlation_area is a component of the CCTE_Shafer_MEA_acute assay. It measures the area under the well-wide pooled inter-electrode cross-correlation of action potential firing (not normalized to auto-correlations) within a window centered around 0 for the phase lag during a recording in a microelectrode array (MEA) using Axion Biosystems Maestro 768 channel amplifier with the AxIS adaptive spike detector. The recordings before and after chemical treatment are used to calculate a percent change in the cross correlation area in each well.Data from the assay component CCTE_Shafer_MEA_acute_cross_correlation_area was analyzed into 1 assay endpoint. This assay endpoint, CCTE_Shafer_MEA_acute_cross_correlation_area, was analyzed in the negative analysis fitting direction relative to DMSO as the negative control and baseline of activity. Using a type of functional reporter, gain or loss-of-signal activity can be used to understand electrical activity.
Spontaneous activity in the cortical cultures was recorded using an Axion Biosystems Maestro 768 channel amplifier and Axion Integrated Studios (AxIS) v1.8 (or later) software. The amplifier recorded from all channels simultaneously (gain = 1200 x; sampling rate = 12.5 kHz/channel): raw signals were filtered with a Butterworth band-pass filter (300-5000 Hz), which filters out slower local field potentials leaving only fast potentials, i.e., "spikes", arising from extracellular currents associated with action potentials (Pine 2006; Wheeler and Nam 2011). On-line spike detection of filtered signals was conducted with the AxIS adaptive spike detector, using a threshold of 8x the root mean squared (rms) noise on each channel. Any electrodes with rms noise levels greater than 5 uV were grounded (e.g., no data were recorded). Once grounded, an electrode was grounded for the duration of the experiment. All recordings were conducted at 37 C. Wells were deemed usable if on the day of the exposure >/= 10 electrodes were active (defined as >/= 5 spikes/min). On DIV 13 or 15, a minimum of three wells from one cortical culture preparation were treated with each compound (0.03-40 uM). Prior to recording baseline activity, each mwMEA plate was placed in the Maestro at 37 C and allowed to sit for 20 min while firing rates stabilized. Baseline activity (40 min) was recorded before the addition of each compound. An additional 40 min of spontaneous activity was recorded in the presence of each compound. Changes in network parameters relative to baseline were assessed following compound treatment.
Consider `Nc1ncn([C@@H]2O[C@H](CO)[C@@H](O)[C@H]2O)c(=O)n1`, for which the AC50 was 6.71 nM (active).

Take `O=C1CCCN1CCO`: the molecule was classed as inactive. For the molecule `O=C(c1ccc(O)cc1)c1ccc(O)cc1O`, the result was inactive. On the same count and under the same terms, then `C=C[Si](OC(C)=O)(OC(C)=O)OC(C)=O`, with “inactive”; and `CCCCC(CC)COCC1CO1` (stereo unspecified), with “inactive”; and `CO[Si](OC)(OC)c1ccccc1`, with “inactive”. Same read-out and setting: then `CCOC(=O)c1ccccc1C(=C1C=C(Br)C(=O)C(Br)=C1)c1cc(Br)c(O)c(Br)c1`, with “inactive”. Same read-out and setting: to `CCO[Si](C)(OCC)OCC` belongs “inactive”. For `CCCCC(CC)COC(=O)c1ccccc1O` (stereo unspecified), the result was inactive.

Regarding `Nc1ccc(N)c(Cl)c1`, the molecule was called inactive. Same read-out and setting: to `CN1C(=O)N(C)C(O)C1O` (stereo unspecified) belongs “inactive”.

The values are drawn from PubChem BioAssay (EPA / NIEHS).
